This experiment in a line: P-glycoprotein substrates identified in KB-8-5-11 adenocarcinoma cell line, qHTS therapeutic library screen (AID 1346987). Further: nearly all actives have a fitted effect of over 65% in size. The procedure, abridged: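 KB-8-5-11: colchicine-selected sub-line of KB-3-1 over-expressing P-gp; assay medium lacked colchicine. 72 h drug exposure at 37 degree C, CellTiter-Glo.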

Molecules are shown by their SMILES. Results filed as inconclusive are left out. Where a call stands in place of a potency, no number is given. Calls of active or inactive are those of the source. The call rests on the fitted dose curve; in most records, active means well fitted inhibition curve with a large enough effect; inconclusive means small, poorly fitted or top-dose-only effect; inactive means flat fitted curve, though single readings scatter.
Potency means the concentration at half of the fitted maximal effect.

For the compound `CCCCOC(=O)C(=O)Nc1cccc(-c2nn[nH]n2)c1`, the Potency entry was “inactive”.
Under `O=C(C1CCCCC1)N(CCN1CCN(c2ccccc2O)CC1)c1ccccn1` stands “inactive”.
Next, `CC(=O)O[C@H]1[C@@]2(O)C[C@H](C)[C@H](OC(=O)c3ccccc3)[C@@H]2[C@@H](OC(=O)CO)[C@]2(OC(C)=O)C[C@H]3C(=O)C(C)(C)C[C@@H]3[C@@]1(C)[C@H]2OC(C)=O`: “inactive”; `CCn1c2ccccc2c2cc(Nc3ccnc(NCCCN4CCOCC4)n3)ccc21`: 20.6 µM (active).
Take `NCCC[C@H](N)C(=O)O`: the Potency entry is “inactive”.
Under `O=C(O)c1ccccc1[O-].O=C(O)c1ccccc1[O-].[Zn+2]` stands “inactive”.
Next, `CCO[C@H]1CN(C2CCC(O)(c3ccc4c(c3)OCO4)CC2)C[C@@H]1NC(=O)CNC(=O)c1cccc(C(F)(F)F)c1` (some centres not stated): “inactive”; `CC1CCCC[C@H]2C(=O)C=C[C@H](O)[C@@H]2CC(=O)O1` (some centres not stated): 7.31 µM (active).
Next, `Cc1cnn(-c2ccccc2)c1NC(=O)COCc1ccccc1`: “inactive”; `O=C(NCC1(N2CCN(c3ccccc3)CC2)CCOCC1)c1cccnc1Sc1ccccc1`: “inactive”; `CC[C@@H](C)[C@@H]1OC2(C=C[C@H]1C)C[C@@H]1C[C@H](C/C=C(\C)[C@H](O[C@H]3C[C@H](OC)[C@H](O[C@H]4C[C@H](OC)[C@H](NC(C)=O)[C@H](C)O4)[C@H](C)O3)[C@H](C)/C=C/C=C3\CO[C@H]4[C@H](O)C(C)=C[C@@H](C(=O)O1)[C@@]34O)O2` (some centres not stated): 10.1 µM (active).
Consider `O=C(Nc1cccc2cccnc12)c1ccc(N2C(=O)[C@@H]3C4C=CC(C4)[C@@H]3C2=O)cc1`, for which the Potency result is “inactive”.

Source of the values: PubChem BioAssay (NCATS).
